Laboratory results published in PubChem BioAssay.
Measured potencies and affinities stand elsewhere. Results filed as inconclusive are left out. The source made the active and inactive calls. Unless noted, the rule behind the calls is not given here.

What was measured:
[1] = cytotoxicity in PAX8-dependent RMG-1 cells, dose response, cell-based, cherry-pick (AID 687029;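 active = signal drop whose fitted half-maximal concentration is at most twice the top valid dose, in every test run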;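 note: cells exposed to compound for 96 hours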)
[2] = cytotoxicity in IOSE-T80 ovarian epithelial cells, dose response, selectivity assay for PAX8 inhibitor project, cell-based, cherry-pick (AID 687032;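 active = fitted half-maximal concentration for viability loss no higher than twice the top valid dose, in every repeat run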;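 note: cells exposed to compound for 96 h before reading; 0% = neutral control wells and -100% = 2 µM mitoxantrone kill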)
[3] = inhibitors of CMV-promoter luciferase reporter, dose response, counter-screen for Pax8 inhibitor project, cell-based, HEK293, luminescence, dry powder (AID 743020;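 active = signal-lowering compounds whose fitted half-maximal concentration is at or below twice the top tested dose in every run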;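 note: HEK293 cells stably expressing the CMV luciferase reporter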)
[4] = non-specific cell cytotoxicity, dose response, cytotoxicity control for PAX8 inhibitor project, plate reader, dry powder samples (AID 743021)
[5] = IGROV1 ovarian cancer cell cytotoxicity, dose response, PAX8 inhibitor project, plate reader, dry powder samples (AID 743043);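 note: more negative means fewer viable cells or more cytotoxicity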
[6] = NIH:OVCAR-3 ovarian cancer cell cytotoxicity, dose response, PAX8 inhibitor project, plate reader, dry powder samples (AID 743044); settings: max activity: at 35 µM, stronger effect = lower value unless noted
[7] = IOSE-T80 ovarian epithelial cell cytotoxicity, dose response, cytotoxicity control for PAX8 inhibitor project, plate reader, dry powder samples (AID 743045);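 note: 0% = neutral control median and -100% = positive control median; more negative values mean more cell killing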
[8] = A2780 ovarian cancer cell cytotoxicity, dose response, cytotoxicity control, plate reader, dry powder samples (AID 743046);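 note: 0% = neutral control wells and -100% = cytotoxic reference compound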
[9] = cytotoxicity in OVCAR8 ovarian cancer cells, dose response, PAX8 project, cell-based, plate reader, dry powder samples (AID 743197)

Measured: max activity

C[C@H]1CCCCO[C@@H](CN(C)S(=O)(=O)c2cccs2)[C@@H](C)CN([C@@H](C)CO)C(=O)c2cc(NC(=O)NC3CCCCC3)ccc2O1
inactive: [1] | [2] | [3] | [4] | [5] | [6] -5.85% [at 8 µM, stronger effect = lower value] | [7] | [8] | [9]

C[C@@H]1CN([C@@H](C)CO)C(=O)c2ccccc2-c2ccccc2CO[C@H]1CN(C)Cc1ccccc1C(F)(F)F
inactive: [1] | [2] | [3] | [4] | [5] | [6] 28.3% [at 16 µM, stronger effect = lower value] | [7] | [8] | [9]

C[C@@H]1CN([C@H](C)CO)C(=O)Cc2cc(NS(=O)(=O)c3ccccc3)ccc2O[C@@H]1CN(C)S(=O)(=O)c1ccc(Cl)cc1
inactive: [1] | [2] | [3] | [4] | [5] | [6] 47.5% | [7] | [8] | [9]

O=C(c1ccc(F)cc1)N1C[C@@H]2N[C@H](C1)C2c1ccc(-c2ccc(F)cc2)cc1 (stereo partly drawn)
inactive: [1] | [2] | [3] | [4] | [5] | [6] -17.2% [at 4.2 µM, stronger effect = lower value] | [7] | [8] | [9]

C[C@@H]1CN([C@@H](C)CO)C(=O)Cc2cc(NC(=O)C3CC3)ccc2O[C@H]1CN(C)Cc1ccc(-c2ccccc2)cc1
inactive: [1] | [2] | [3] | [4] | [5] | [6] 11.5% [at 0.26 µM, stronger effect = lower value] | [7] | [8] | [9]

C[C@H](CO)N1C[C@H](C)[C@H](CN(C)C(=O)Nc2ccc(-c3cccs3)cc2)OCc2cnnn2CCCC1=O
inactive: [1] | [2] | [3] | [4] | [5] | [6] -11.7% | [7] | [8] | [9]

C[C@@H]1CCCCO[C@H](CN(C)Cc2ccncc2)[C@H](C)CN([C@@H](C)CO)C(=O)c2cc(NC(=O)Nc3ccc(C(F)(F)F)cc3)ccc2O1
inactive: [1] | [2] | [3] | [4] | [5] | [6] -11.1% [at 0.26 µM, stronger effect = lower value] | [7] | [8] | [9]
